The subject of assay [1] is Wnt5a (protein binding on small-molecule microarray). The assay is described as follows: Wnt5a binders on small-molecule microarray, primary screen, biophysical, 635/667 nm fluorescence (AID 1142).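 Note: fluorescence read at 667 nm with signal to noise per printed feature.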 The conditions noted are these: 635 nm fluorescence, higher = more signal.
Assay [2] in a line: cell viability in Huh7 cells, primary screen, cytotoxicity control for HCV replication inhibitor project, CellTiter-Glo luminescence, basal, 48 h (AID 1143).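 Note: Huh7 hepatoma cells carrying a hepatitis C replication reporter with no stimulus; test concentration not given here.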 The conditions noted are these: Huh7 HCV replicon, higher = more signal, called active from +8 up or from −8 down. (In general: In ATP-based viability assays light output follows the ATP content of the culture.)
A short description of assay [3]: P. aeruginosa biofilm formation inhibitors, primary screen, PAO1 strain, BacTiter-Glo luminescence, LB-PBS (AID 1144). The settings on record: 12 h, higher = more signal.
A short description of assay [4]: CREB reporter modulators without forskolin, primary screen, cell-based, PC12, CRE-LacZ reporter, unstimulated (AID 1145). The conditions noted are these: no forskolin, luminescence, 4.5 h, higher = more signal, called active from +8 up or from −8 down.
Assay [5] can be described thus: CREB reporter modulators under forskolin, primary screen, cell-based, PC12, CRE-LacZ reporter, forskolin-stimulated (AID 1146).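 Note: PC12 cells with 6xCRE LacZ reporter stimulated by forskolin 10 µM; beta-galactosidase reporter signal reflecting CREB driven transcription.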 The conditions noted are these: luminescence, 4.5 h, higher = more signal, called active from +8 up or from −8 down.
The target in assay [6] is Streptavidin (Streptomyces avidinii) (UniProt P22629). The assay is described as follows: streptavidin binders on small-molecule microarray, primary screen, artefact control for SMM compound annotation, biophysical, 635/667 nm fluorescence (AID 1147).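 Note: signal reflects streptavidin binding to arrayed compounds as a control protein.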 The conditions noted are these: streptavidin binding, higher = more signal.
The nature of assay [7]: small-molecule binders of probe aInhba, primary screen, biochemical, small-molecule microarray, 635/667 nm fluorescence (AID 1148).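 Note: score merges 667nm spot fluorescence with signal-to-noise for antibody binding to printed compounds.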 The conditions noted are these: higher = more signal.
For assay [8], the target named is Torsin-1A (Homo sapiens) (UniProt O14656). The assay is described as follows: torsin A binders from cell lysate, primary screen, small-molecule microarray, wild-type, 635/667 nm (AID 1149). The conditions noted are these: COS7 hTOR1A-WT lysate, 635 nm fluorescence, higher = more signal.
Assay [9] shares this target. The assay can be described thus: small-molecule binders of mutant TOR1A in lysate, primary screen, cell lysate, small-molecule microarray, COS7 lysate, 635/667 nm fluorescence (AID 1150).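 Note: score pools 667 nm emission and signal to noise measuring lysate protein binding.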 The conditions noted are these: COS7 hTOR1A mutant lysate, 635 nm fluorescence, higher = more signal.
For assay [10], the system named is Sonic hedgehog protein (Shh). The assay can be described thus: small-molecule binders of Shh protein, primary screen, biochemical, small-molecule microarray, 635/667 nm fluorescence (AID 1151).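 Note: Shh protein binding to compounds spotted on small-molecule microarray slides; score combines spot fluorescence intensity with signal-to-noise across triplicate slides.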 The conditions noted are these: small-molecule microarray binding, 635 nm fluorescence; higher = more signal.
The nature of assay [11]: E. coli DRC41 culture turbidity changes, primary screen, E. coli filamentation inducer project, strain DRC41, OD650, 48 h (AID 1152).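 Note: E. coli MC1000 strain DRC41 lacking acrAB efflux pump and sulA.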 The conditions noted are these: E. coli DRC41 (acrAB sulA), higher = more signal, called active from +8 up or from −8 down.
Assay [12] can be described thus: small-molecule binders of probe aLefty1, primary screen, biochemical, small-molecule microarray, 635/667 nm fluorescence (AID 1153).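 Note: score merges spot fluorescence with signal-to-noise ratio from the scanned slide images.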 The conditions noted are these: higher = more signal.
Assay [13] in a line: PSAC antagonists in infected red cells, primary screen, cell-based, P. falciparum Indochina, OD700, 1 h (AID 1154). The conditions noted are these: P. falciparum Indochina infected RBC osmotic lysis, higher = more signal, called active from +8 up or from −8 down.
Assay [14] can be described thus: PSAC antagonists in infected red cells, primary screen, cell-based, P. falciparum Indochina, OD700, 2 h (AID 1155).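 Note: lysis reports solute entry through the parasite surface anion channel PSAC; channel blockers reduce lysis of infected cells.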 The settings on record: P. falciparum Indochina infected erythrocytes, osmotic lysis OD700; higher = more signal, called active from +8 up or from −8 down.
Assay [15] is described as follows: osmotic lysis modulators in infected erythrocytes, primary screen, PSAC antagonist project, cell-based, P. falciparum Indochina, OD700, 3 h (AID 1156). The conditions noted are these: higher = more signal, called active from +8 up or from −8 down.
Assay [16] can be described thus: PSAC antagonists in infected red cells, primary screen, cell-based, P. falciparum Indochina, OD700, 18 h (AID 1157). The settings on record: P. falciparum Indochina infected erythrocytes, osmotic lysis OD700, 18 h; higher = more signal, called active from +8 up or from −8 down.
Assay [17] in a line: modulators of S6 phosphorylation in cells, primary screen, cell-based, A549, cytoblot, luminescence, serum-stimulated (AID 1158).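 Note: serum-stimulated A549 lung adenocarcinoma cells; signal is phosphorylated S6 detected by cytoblot immunostaining with HRP secondary.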 The settings on record: A549 phospho-S6 cytoblot, 5 h, higher = more signal.
Assay [18] deals with NADPH oxidase 2 (Homo sapiens) (UniProt P04839). The assay can be described thus: NOX2-dependent H2O2 signal modulators, primary screen, NOX inhibitor project, cell-based, HEK293-NOX2, PMA-stimulated, Amplex Red fluorescence (AID 1159). Note: test concentration not given here. The settings on record: 45 min, higher = more signal, called active from +8 up or from −8 down.
Assay [19] concerns the target NADPH oxidase 4 (Homo sapiens) (UniProt Q9NPH5). The assay is described as follows: NOX4-dependent H2O2 signal modulators, primary screen, NOX inhibitor project, cell-based, HEK293-NOX4, tetracycline-induced, Amplex Red fluorescence (AID 1160). The settings on record: 45 min, higher = more signal, called active from +8 up or from −8 down.
Assay [20] concerns the target NADPH oxidase 5 (Homo sapiens) (UniProt Q96PH1). The assay can be described thus: NOX5-dependent H2O2 signal modulators, primary screen, NOX inhibitor project, cell-based, HEK293-NOX5, Amplex Red fluorescence (AID 1161). The conditions noted are these: HEK293-NOX5, ionomycin, 45 min, higher = more signal.

This passage reports composite z-score and z-score results from PubChem BioAssay.

Calls of active or inactive are those of the source. Unless noted, the rule behind the calls is not given here.

Streptavidin (Streptomyces avidinii), sequence (P22629 whole entry, looked up): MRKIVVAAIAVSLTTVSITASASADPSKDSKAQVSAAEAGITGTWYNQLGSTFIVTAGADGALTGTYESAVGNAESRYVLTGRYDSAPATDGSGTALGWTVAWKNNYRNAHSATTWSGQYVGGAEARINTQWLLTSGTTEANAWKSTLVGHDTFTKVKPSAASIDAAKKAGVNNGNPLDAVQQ
NADPH oxidase 2 (Homo sapiens), sequence (P04839 whole entry, looked up): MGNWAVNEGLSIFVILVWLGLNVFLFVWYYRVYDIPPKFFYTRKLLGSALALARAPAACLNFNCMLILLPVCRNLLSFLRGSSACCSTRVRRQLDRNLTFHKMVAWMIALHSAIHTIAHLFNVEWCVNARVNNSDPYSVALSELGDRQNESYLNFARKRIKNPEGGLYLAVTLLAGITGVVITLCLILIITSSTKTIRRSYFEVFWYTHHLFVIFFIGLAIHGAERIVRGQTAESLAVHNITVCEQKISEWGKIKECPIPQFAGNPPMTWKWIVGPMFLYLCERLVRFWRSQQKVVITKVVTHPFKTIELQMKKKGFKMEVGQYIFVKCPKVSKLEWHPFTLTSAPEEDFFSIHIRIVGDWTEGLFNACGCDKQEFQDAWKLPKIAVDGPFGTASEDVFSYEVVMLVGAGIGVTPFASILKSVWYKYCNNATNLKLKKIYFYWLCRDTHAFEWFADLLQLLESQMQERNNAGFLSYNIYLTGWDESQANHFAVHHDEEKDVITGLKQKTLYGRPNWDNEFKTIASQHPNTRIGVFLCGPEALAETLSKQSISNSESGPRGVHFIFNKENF
Torsin-1A (Homo sapiens), sequence (O14656 whole entry, looked up): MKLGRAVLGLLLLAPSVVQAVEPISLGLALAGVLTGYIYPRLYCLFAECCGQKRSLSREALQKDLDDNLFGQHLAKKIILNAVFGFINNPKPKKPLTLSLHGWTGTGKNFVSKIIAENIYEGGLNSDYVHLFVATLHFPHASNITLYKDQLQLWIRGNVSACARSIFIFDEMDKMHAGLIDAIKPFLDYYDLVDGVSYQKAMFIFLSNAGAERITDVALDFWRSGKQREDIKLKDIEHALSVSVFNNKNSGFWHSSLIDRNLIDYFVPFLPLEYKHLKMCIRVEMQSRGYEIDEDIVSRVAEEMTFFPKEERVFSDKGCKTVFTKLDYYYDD
NADPH oxidase 5 (Homo sapiens), sequence (Q96PH1 whole entry, looked up): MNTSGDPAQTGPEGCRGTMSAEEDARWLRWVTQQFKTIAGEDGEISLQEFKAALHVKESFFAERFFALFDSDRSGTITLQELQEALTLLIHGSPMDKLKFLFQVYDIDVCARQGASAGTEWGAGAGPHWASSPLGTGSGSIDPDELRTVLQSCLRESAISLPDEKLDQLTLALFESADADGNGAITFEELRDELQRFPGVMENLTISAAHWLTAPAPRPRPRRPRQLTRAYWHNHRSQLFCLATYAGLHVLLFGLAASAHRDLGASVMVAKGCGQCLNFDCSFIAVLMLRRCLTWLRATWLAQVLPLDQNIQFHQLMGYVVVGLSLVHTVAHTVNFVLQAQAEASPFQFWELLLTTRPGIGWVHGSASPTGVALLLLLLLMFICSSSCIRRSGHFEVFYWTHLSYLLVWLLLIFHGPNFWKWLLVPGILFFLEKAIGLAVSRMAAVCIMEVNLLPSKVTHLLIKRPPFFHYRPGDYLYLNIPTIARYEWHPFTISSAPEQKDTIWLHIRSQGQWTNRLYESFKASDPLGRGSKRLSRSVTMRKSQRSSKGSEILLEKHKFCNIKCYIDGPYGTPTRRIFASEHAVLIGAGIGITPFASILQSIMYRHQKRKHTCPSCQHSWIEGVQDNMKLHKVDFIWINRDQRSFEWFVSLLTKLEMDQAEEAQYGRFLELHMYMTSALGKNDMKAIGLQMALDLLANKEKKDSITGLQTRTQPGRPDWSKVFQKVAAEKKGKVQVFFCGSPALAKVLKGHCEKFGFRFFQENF
NADPH oxidase 4 (Homo sapiens), sequence (Q9NPH5 whole entry, looked up): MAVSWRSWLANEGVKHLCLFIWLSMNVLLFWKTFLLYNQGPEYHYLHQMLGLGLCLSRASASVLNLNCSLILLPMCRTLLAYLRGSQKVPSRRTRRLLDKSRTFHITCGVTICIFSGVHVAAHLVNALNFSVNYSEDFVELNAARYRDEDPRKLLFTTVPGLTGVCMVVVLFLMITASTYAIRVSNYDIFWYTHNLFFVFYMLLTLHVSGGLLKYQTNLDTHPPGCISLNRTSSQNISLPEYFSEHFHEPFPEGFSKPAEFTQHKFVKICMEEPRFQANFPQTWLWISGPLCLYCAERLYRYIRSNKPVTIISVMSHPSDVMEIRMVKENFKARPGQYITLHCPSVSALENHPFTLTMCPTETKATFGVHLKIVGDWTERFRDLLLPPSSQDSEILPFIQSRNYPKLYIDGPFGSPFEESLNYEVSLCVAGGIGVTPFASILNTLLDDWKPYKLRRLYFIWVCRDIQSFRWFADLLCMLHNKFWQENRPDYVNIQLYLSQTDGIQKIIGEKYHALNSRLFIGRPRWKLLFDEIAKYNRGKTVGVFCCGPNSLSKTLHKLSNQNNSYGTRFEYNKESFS

In the case of `Oc1ccc2cc[n+](Cc3cc4c(cc3Br)OCO4)cc2c1`, the composite z-score in [1] was -0.388; in [6], -0.909; in assay [7], -0.224; in assay [8], -0.896; in [9] it was -0.49; in [10] it was -0.598. The same compound had a composite z-score in [12] of -0.196. Moreover, the z-score was -0.501 (inactive) in assay [2]; -0.23 (inactive) in assay [3]; -0.788 (inactive) in [4]; -0.639 (inactive) in [5]; 1.27 (inactive) in assay [11]; 2.67 (inactive) in assay [13]. In addition, the z-score in [14] was 0.864 (inactive); in assay [15], -0.655 (inactive); in assay [16], 0.474 (inactive); in assay [17], 0.122; in assay [18] it was -0.546 (inactive); in assay [19] it was -0.154 (inactive). Further, in assay [20], the z-score was determined as 0.389.
As for `COCCOC(=O)N1C(=O)[C@@]2(c3cc(C#CC4=CCCCC4)ccc31)[C@H](c1ccccc1OCCO)N1[C@H](c3ccccc3)[C@H](c3ccccc3)OC(=O)[C@H]1[C@@H]2C(=O)N1CCN(c2ncccn2)CC1`, the composite z-score in assay [1] came out at 0.471; in assay [6] it was 0.407; in [7], 0.181; in assay [8] it was 0.0128; in assay [9], 0.202; in assay [10], 0.942. In addition, in [12], the composite z-score was 1.04. The z-score is -4.96 (inactive) in assay [2]; -1.23 (inactive) in assay [3]; -1.28 (inactive) in assay [4]; -0.752 (inactive) in assay [5]; 0.978 (inactive) in assay [11]; 1.04 (inactive) in assay [13]. In addition, the z-score in assay [14] was -0.579 (inactive); in assay [15] it was 0.281 (inactive); in [16], -0.492 (inactive); in assay [17] it was 0.65; in assay [18] it was 0.976 (inactive); in assay [19], 0.868 (inactive). Moreover, the z-score in assay [20] was 1.32.
Regarding `COc1cc(NN2C(C(O)c3ccc(N(C)C)cc3)C=CC3C(=O)N(c4ccccc4)C(=O)C32)cc(OC)c1OC` (stereo not given), the composite z-score in assay [1] was 0.0759; in assay [6] it was 0.535; in assay [7], 0.242; in assay [8] it was -0.223; in assay [9], 0.419; in [10], -0.254. The composite z-score in assay [12] is 0.315. Moreover, the z-score in assay [2] was -2.89 (inactive); in assay [3], -0.414 (inactive); in [4], -0.136 (inactive); in assay [5] it was -0.259 (inactive); in assay [11] it was -2.71 (inactive); in assay [13], 1.76 (inactive). The z-score was -0.891 (inactive) in assay [14]; 0.742 (inactive) in assay [15]; -0.765 (inactive) in [16]; 1.15 in assay [17]; -2.65 (inactive) in assay [18]; -4.37 (inactive) in assay [19]. This compound had a z-score in assay [20] of -4.75.
For the compound `COc1cc2c(cc1O)C(C1CC1)N(C)CC2` (stereo not given), the composite z-score in assay [1] is -0.201; in [6], -0.991; in [7], -0.203; in [8], -0.829; in [9], -1.04; in [10], -0.314. Besides, in [12], the composite z-score was -0.0538. The z-score was -0.426 (inactive) in assay [2]; 0.991 (inactive) in assay [3]; 0.479 (inactive) in [4]; -1.44 (inactive) in [5]; 0.941 (inactive) in assay [11]; 1.79 (inactive) in assay [13]. Further, the z-score in [14] is 0.546 (inactive); in assay [15], 0.0776 (inactive); in assay [16], 0.573 (inactive); in assay [17], -0.0452; in [18], -4.61 (inactive); in assay [19] it was -2.57 (inactive). This compound had a z-score in assay [20] of -2.96.
In the case of `COC(=O)C1(CC(C)C)C=C2C(=C(c3ccccc3)C(=O)C2C)CN1` (stereo not given), the composite z-score in [1] is 0.894; in assay [6] it was 0.246; in assay [7], 0.613; in [8] it was -0.0212; in [9], 1.3; in [10], 1.75. In [12], this compound showed a composite z-score of 1.58. The z-score was -0.207 (inactive) in assay [2]; 0.279 (inactive) in [3]; 0.966 (inactive) in [4]; 1.64 (inactive) in [5]; -1.03 (inactive) in assay [11]; 1.28 (inactive) in [13]. In addition, the z-score in [14] was -0.382 (inactive); in assay [15], 0.806 (inactive); in [16], 0.323 (inactive); in [17] it was 0.54; in assay [18], -0.00718 (inactive); in assay [19] it was -1.48 (inactive). Further, in assay [20], the z-score was -2.44.
